This note sets out measurements from PubChem BioAssay.

The structures appear in SMILES notation.

This assay concerns the target Calmodulin-1 (Homo sapiens) (UniProt P0DP23). The experiment in a line: CALM1 binders on microarrays, EGTA buffer, profiling panel, biochemical, small-molecule microarray, Cy5-labelled CALM1 (AID 1111).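 Note: labelled calmodulin applied in Tris saline Tween buffer holding calcium plus EGTA and DTT.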 The note with it: Cy5-CALM1 binding fluorescence, higher = more signal.
`COc1cc(OC)c(C(O)C2C=CC3C(=O)N(c4ccccc4)C(=O)C3N2Nc2ccccc2F)cc1Br` (stereo not drawn) returned a composite z-score of 1.96. The same measure for `CC(=O)c1ccc(C(O)C2C=CC3C(=O)NC(=O)C3N2Nc2ccc(Cl)cc2Cl)cc1` (stereo not drawn): 0.594; for `C=CCC(OC(C)=O)[C@@H]1[C@@H](N(Cc2cc3ccccc3o2)C(=O)Cc2ccc(OC)cc2)c2cc(OCCCO)ccc2N1C(=O)Cc1ccc(OC)cc1` (stereo partly drawn): -0.211. The value for `COCCCN1C(=O)[C@@]2(Cc3ccccc31)c1ccccc1C(=O)N(Cc1ccccc1OC)[C@H]2c1ccc(CO)cc1` was 0.0145.

Molecule `COc1ccc(C#Cc2ccc3c(c2)[C@]2(C(=O)N3)[C@H](C(=O)Nc3nc4ccccc4s3)[C@H]3C(=O)O[C@H](c4ccccc4)[C@H](c4ccccc4)N3[C@@H]2c2ccc(OCCO)cc2)cc1` gave a composite z-score of 2.19.

The molecule `CC(C)C[C@H]1NC(=O)[C@@H](C)NC(=O)[C@@]23C(=O)N[C@@H](Cc4ccccc4)C2[C@H](C)[C@@]2(C)O[C@H]2C3/C=C/C/C=C\CNC1=O` (stereo partly drawn) came in with a composite z-score of -0.596.

On to `CC(C)C[C@H]1NC(=O)[C@@]23C(=O)N[C@@H](Cc4ccccc4)C2[C@H](C)[C@@]2(C)O[C@H]2C3/C=C/C/C=C\CNC(=O)[C@@H]2CCCN2C1=O` (stereo partly drawn), for which the composite z-score was -0.0621. The same measure for `COc1ccc(C(O)C2C=CC3C(=O)N(C)C(=O)C3N2Nc2ccc([N+](=O)[O-])cc2[N+](=O)[O-])cc1OCc1ccccc1` (stereo not drawn): 0.211; for `[N-]=[N+]=Nc1ccccc1[C@@H]1OC(c2ccc(OCCCO)cc2)=N[C@]1(Cc1ccccc1)C(N)=O`: 1.04.

`CN(C)C(=O)[C@@]1(CCS(=O)(=O)c2ccccc2)N=C(c2ccc(OCCCO)cc2)O[C@H]1c1ccccc1N=[N+]=[N-]`: the composite z-score was -0.038. The value for `CN1C(=O)[C@]2(CCC(=O)OC(C)(C)C)N=C(c3ccc(OCCCO)cc3)O[C@@H]2c2ccccc21` was 0.147; that for `C[N+](C)(C)CCCCCCNC(=O)[C@@H]1C[C@@H]2C(=O)N[C@@H](Cc3ccccc3)C(=O)N2[C@@H]1c1ccc(O)cc1` was -0.193; that for `CCCC=C(CCC)[C@@H](NS(=O)(=O)c1ccc(Cl)cc1)c1ccccc1` was 0.451. The value for `CO[C@H]1O[C@H](CO)[C@@H](OC(=O)Nc2ccc(C(F)(F)F)cc2)[C@H](OC(=O)Nc2ccccc2-c2ccccc2)[C@@H]1OC(=O)Nc1ccccc1-c1ccccc1` was 2.2; that for `CC(C)[C@@H](C(=O)O)n1cc(-c2ccccc2)nn1` was 0.913; that for `C=CCNC(=O)[C@@H]1[C@H]2C(=O)O[C@H](c3ccccc3)[C@H](c3ccccc3)N2[C@H](c2ccc(O)cc2)[C@@]12C(=O)Nc1ccc(C#CC3(O)CCCCCC3)cc12` was -0.542. The value for `O=C1N(CCS(=O)(=O)c2ccccc2)c2ccccc2[C@@H]2OC(c3ccc(OCCCO)cc3)=N[C@]12CCS(=O)(=O)c1ccccc1` was 1.67. In turn, `CCOC(=O)C1=CC[C@@H](c2ccccc2)N(S(=O)(=O)c2ccc(C)cc2)[C@H]1C#N` returned a composite z-score of 0.906. `COc1ccc([Si](C)(C)[C@H]2[C@H](CCO)O[C@@]3(C(=O)N(Cc4ccccc4)c4ccc(N(C=O)c5ccccc5)cc43)[C@@H]2C)cc1` showed a composite z-score of 1.1. The same measure for `COc1cccc(C[C@H]2C[C@@H](CO[Si](C(C)C)(C(C)C)C(C)C)N3C(=O)[C@@]4(C(C)=O)O[C@@]23[C@@H]2C(=O)N(C)C(=O)[C@@H]24)c1`: 0.05; for `C=CC[C@@]1(C(=O)O)N=C(c2ccc(OCCCO)cc2)O[C@@H]1c1ccccc1CN=[N+]=[N-]`: 1.83. The value for `CCCCNC(=O)c1ccc(C#C[Si](C)(C)C)c(OC(C)=O)c1` was -0.262; that for `C=CCNC(=O)[C@H]1[C@@H]2C(=O)O[C@@H](c3ccccc3)[C@@H](c3ccccc3)N2[C@@H](c2ccc(O)cc2)[C@]12C(=O)Nc1ccc(C#CC3=CCCCC3)cc12` was 0.887.
